Results published in PubChem BioAssay AID1159580 (chemical genetic matrix, 2015).
Among all 5,500 compounds or so, about 2,000 (36%) were called active. About 18% were inconclusive and are not listed. No stated cut-off is given here; in the data, active means normalized growth mostly below about 0.91 (no sharp cut-off); inconclusive means no clear call, values can overlap the other calls; inactive means mostly above about 0.92. The list shows a part of the results.

Assay: chemical genetic growth profiling, strain panel (AID 1159580);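 further: tested at 20 µM; growth read once vehicle control cultures reached saturation at 30 °C; 1 = growth at the plate median or of vehicle wells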
Conditions: growth OD

Measured: normalized growth

CC(=O)OCC1(C)CCC2(C)CCC3(C)C4=CCc5c(cc(OC(C)=O)c(OC(C)=O)c5C)C4(C)CCC3(C)C2C1 (stereo not drawn)
inactive: S. cerevisiae deletion strains, locus YAL013W, strain DEP1, stronger effect = lower value 1.01 | S. cerevisiae deletion strains, locus YBR021W, strain FUR4, stronger effect = lower value 0.994 | S. cerevisiae deletion strains, locus YBR229C, strain ROT2, stronger effect = lower value 1.02 | S. cerevisiae deletion strains, locus YCL029C, strain bik1, stronger effect = lower value 1.01 | S. cerevisiae deletion strains, locus YDL035C, strain GPR1, stronger effect = lower value 1.02 | S. cerevisiae deletion strains, locus YDL074C, strain BRE1, stronger effect = lower value 1.04 | S. cerevisiae deletion strains, locus YDL101C, strain DUN1, stronger effect = lower value 1.02 | S. cerevisiae deletion strains, locus YDL185W, strain tfp1, stronger effect = lower value 1.01 | S. cerevisiae deletion strains, locus YDL192W, strain arf1, stronger effect = lower value 1.01 | S. cerevisiae deletion strains, locus YDR101C, strain arx1, stronger effect = lower value 0.974 | S. cerevisiae deletion strains, locus YDR162C, strain NBP2, stronger effect = lower value 1.04 | S. cerevisiae deletion strains, locus YDR318W, strain mcm21, stronger effect = lower value 1.01 | S. cerevisiae deletion strains, locus YDR388W, stronger effect = lower value 0.997 | S. cerevisiae deletion strains, locus YDR502C, strain sam2, stronger effect = lower value 0.984 | S. cerevisiae deletion strains, locus YEL061C, strain CIN8, stronger effect = lower value 1.01 | S. cerevisiae deletion strains, locus YER110C, stronger effect = lower value 0.999 | S. cerevisiae deletion strains, locus YER155C, strain BEM2, stronger effect = lower value 1.01 | S. cerevisiae deletion strains, locus YER167W, strain BCK2, stronger effect = lower value 1 | S. cerevisiae deletion strains, locus YGL078C, strain dbp3, stronger effect = lower value 1 | S. cerevisiae deletion strains, locus YGL086W, strain mad1, stronger effect = lower value 0.998 | S. cerevisiae deletion strains, locus YGL248W, strain PDE1, stronger effect = lower value 1.04 | S. cerevisiae deletion strains, locus YGR135W, strain pre9, stronger effect = lower value 1 | S. cerevisiae deletion strains, locus YGR252W, strain gcn5, stronger effect = lower value 0.992 | S. cerevisiae deletion strains, locus YHR030C, strain SLT2, stronger effect = lower value 1.02 | S. cerevisiae deletion strains, locus YHR079C, strain IRE1 (second series), stronger effect = lower value 1 | S. cerevisiae deletion strains, locus YHR094C, strain hxt1, stronger effect = lower value 1.02 | S. cerevisiae deletion strains, locus YHR129C, strain ARP1, stronger effect = lower value 1.02 | S. cerevisiae deletion strains, locus YHR200W, strain rpn10, stronger effect = lower value 1.01 | S. cerevisiae deletion strains, locus YIL066C, strain RNR3, stronger effect = lower value 1.02 | S. cerevisiae deletion strains, locus YIL073C, strain SPO22, stronger effect = lower value 1.02 | S. cerevisiae deletion strains, locus YIL125W, strain kgd1, stronger effect = lower value 1 | S. cerevisiae deletion strains, locus YIR030C, strain dcg1, stronger effect = lower value 1 | S. cerevisiae deletion strains, locus YJL095W, strain BCK1, stronger effect = lower value 1.04 | S. cerevisiae deletion strains, locus YJL134W, strain LCB3, stronger effect = lower value 1.01 | S. cerevisiae deletion strains, locus YJL168C, strain set2, stronger effect = lower value 1.01 | S. cerevisiae deletion strains, locus YJL187C, strain SWE1 (second series), stronger effect = lower value 1.02 | S. cerevisiae deletion strains, locus YJR043C, strain POL32, stronger effect = lower value 1.02 | S. cerevisiae deletion strains, locus YKL068W, stronger effect = lower value 1.01 | S. cerevisiae deletion strains, locus YKR001C, strain vps1, stronger effect = lower value 0.997 | S. cerevisiae deletion strains, locus YLR039C, strain RIC1, stronger effect = lower value 1.03 | S. cerevisiae deletion strains, locus YLR058C, strain SHM2, stronger effect = lower value 1.02 | S. cerevisiae deletion strains, locus YLR102C, strain apc9, stronger effect = lower value 1 | S. cerevisiae deletion strains, locus YLR262C, strain YPT6, stronger effect = lower value 1.07 | S. cerevisiae deletion strains, locus YLR268W, strain sec22, stronger effect = lower value 1 | S. cerevisiae deletion strains, locus YLR330W, strain CHS5, stronger effect = lower value 1.01 | S. cerevisiae deletion strains, locus YLR342W, strain FKS1 (second series), stronger effect = lower value 1.01 | S. cerevisiae deletion strains, locus YLR371W, strain rom2, stronger effect = lower value 1.01 | S. cerevisiae deletion strains, locus YLR418C, strain cdc73, stronger effect = lower value 1.07 | S. cerevisiae deletion strains, locus YML016C, strain PPZ1, stronger effect = lower value 1.02 | S. cerevisiae deletion strains, locus YML032C, strain rad52, stronger effect = lower value 1 | S. cerevisiae deletion strains, locus YML124C, strain tub3, stronger effect = lower value 0.997 | S. cerevisiae deletion strains, locus YMR078C, strain ctf18, stronger effect = lower value 1.01 | S. cerevisiae deletion strains, locus YMR223W, strain ubp8, stronger effect = lower value 1.01 | S. cerevisiae deletion strains, locus YMR307W, strain GAS1, stronger effect = lower value 1.07 | S. cerevisiae deletion strains, locus YNL067W, strain RPL9B, stronger effect = lower value 1.03 | S. cerevisiae deletion strains, locus YNL128W, strain TEP1, stronger effect = lower value 1.01 | S. cerevisiae deletion strains, locus YNL153C, strain GIM3, stronger effect = lower value 1.02 | S. cerevisiae deletion strains, locus YNL233W, strain BNI4, stronger effect = lower value 1.03 | S. cerevisiae deletion strains, locus YNL250W, strain rad50, stronger effect = lower value 1 | S. cerevisiae deletion strains, locus YNL271C, strain bni1, stronger effect = lower value 0.999 | S. cerevisiae deletion strains, locus YNL298W, strain CLA4, stronger effect = lower value 1 | S. cerevisiae deletion strains, locus YNL307C, strain MCK1, stronger effect = lower value 1 | S. cerevisiae deletion strains, locus YNL322C, strain KRE1, stronger effect = lower value 1.02 | S. cerevisiae deletion strains, locus YNR052C, strain pop2, stronger effect = lower value 1.01 | S. cerevisiae deletion strains, locus YOL012C, strain htz1 1.15 | S. cerevisiae deletion strains, locus YOL147C, strain pex11, stronger effect = lower value 0.993 | S. cerevisiae deletion strains, locus YOR061W, strain CKA2, stronger effect = lower value 1.02 | S. cerevisiae deletion strains, locus YOR069W, strain VPS5, stronger effect = lower value 1.01 | S. cerevisiae deletion strains, locus YOR136W, strain idh2, stronger effect = lower value 0.998 | S. cerevisiae deletion strains, locus YOR144C, strain elg1, stronger effect = lower value 0.994 | S. cerevisiae deletion strains, locus YOR184W, strain ser1, stronger effect = lower value 1.04 | S. cerevisiae deletion strains, locus YOR316C, strain cot1, stronger effect = lower value 1 | S. cerevisiae deletion strains, locus YPR119W, strain clb2, stronger effect = lower value 1 | S. cerevisiae deletion strains, locus YPR141C, strain kar3, stronger effect = lower value 1.01 | S. cerevisiae deletion strains, locus YPR163C, strain tif3, stronger effect = lower value 1.02 | S. cerevisiae deletion strains, locus YPR167C, strain met16, stronger effect = lower value 1 | S. cerevisiae deletion strains, strain wtn01, stronger effect = lower value 1.03 | S. cerevisiae strains, strain wild type, stronger effect = lower value 0.992
